The values that follow come from PubChem BioAssay.

The subject of assay [1] is Wnt5a (protein binding on small-molecule microarray). Put plainly: small molecules binding Wnt5a protein – biophysical, small-molecule microarray, 635/667 nm fluorescence, primary screen (AID 1142).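 Also: fluorescence read at 667 nm with signal to noise per printed feature.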 The note with it: 635 nm fluorescence, higher = more signal.
The nature of assay [2]: ATP-based viability of Huh7 replicon cells – cell-based, CellTiter-Glo luminescence, basal, 48 h, cytotoxicity control for HCV replication inhibitor project, primary screen (AID 1143).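 Also: Huh7 hepatoma cells carrying a hepatitis C replication reporter with no stimulus; test concentration not given here.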 The note with it: higher = more signal, called active from +8 up or from −8 down.
Assay [3] in a line: Pseudomonas biofilm growth suppression – PAO1 strain, BacTiter-Glo luminescence, LB-PBS, primary screen (AID 1144). The note with it: P. aeruginosa PAO1 biofilm, 12 h, higher = more signal.
The nature of assay [4]: basal CRE-LacZ reporter activity in PC12 – cell-based, unstimulated, primary screen (AID 1145). As to conditions: no forskolin, luminescence, 4.5 h, higher = more signal, called active from +8 up or from −8 down.
Assay [5] in a line: forskolin-driven CRE-LacZ activity in PC12 – cell-based, CRE-LacZ reporter, forskolin-stimulated, primary screen (AID 1146).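 Also: PC12 cells with 6xCRE LacZ reporter stimulated by forskolin 10 µM; beta-galactosidase reporter signal reflecting CREB driven transcription.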 As to conditions: luminescence, 4.5 h, higher = more signal, called active from +8 up or from −8 down.
Assay [6] deals with Streptavidin (Streptomyces avidinii) (UniProt P22629). Put plainly: compounds binding control protein streptavidin – biophysical, small-molecule microarray, 635/667 nm fluorescence, artefact control for SMM compound annotation, primary screen (AID 1147).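 Also: signal reflects streptavidin binding to arrayed compounds as a control protein.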 As to conditions: higher = more signal.
Assay [7] in a line: probe aInhba binding on compound microarray – biochemical, small-molecule microarray, 635/667 nm fluorescence, primary screen (AID 1148).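 Also: score merges 667nm spot fluorescence with signal-to-noise for antibody binding to printed compounds.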 The note with it: higher = more signal.
For assay [8], the target named is Torsin-1A (Homo sapiens) (UniProt O14656). Kind of assay: TOR1A wild-type binding on microarray – cell lysate, small-molecule microarray, lysate, 635/667 nm, primary screen (AID 1149). As to conditions: COS7 hTOR1A-WT lysate, 635 nm fluorescence, higher = more signal.
For assay [9] the target is unchanged. Kind of assay: torsin A mutant lysate binding on microarrays – cell lysate, small-molecule microarray, COS7 lysate, 635/667 nm fluorescence, primary screen (AID 1150).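 Also: score pools 667 nm emission and signal to noise measuring lysate protein binding.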 As to conditions: COS7 hTOR1A mutant lysate, 635 nm fluorescence, higher = more signal.
The subject of assay [10] is Sonic hedgehog protein (Shh). Kind of assay: Sonic hedgehog microarray binding compounds – biochemical, small-molecule microarray, 635/667 nm fluorescence, primary screen (AID 1151).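 Also: Shh protein binding to compounds spotted on small-molecule microarray slides; score combines spot fluorescence intensity with signal-to-noise across triplicate slides.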 As to conditions: 635 nm fluorescence, higher = more signal.
The nature of assay [11]: optical density shifts of acrAB sulA E. coli – strain DRC41, OD650, 48 h, E. coli filamentation inducer project, primary screen (AID 1152).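 Also: E. coli MC1000 strain DRC41 lacking acrAB efflux pump and sulA.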 The note with it: higher = more signal, called active from +8 up or from −8 down.
Assay [12] can be described thus: probe aLefty1 binding on compound microarray – biochemical, small-molecule microarray, 635/667 nm fluorescence, primary screen (AID 1153).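 Also: score merges spot fluorescence with signal-to-noise ratio from the scanned slide images.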 As to conditions: higher = more signal.
Assay [13] can be described thus: plasmodial surface anion channel blockers, osmotic lysis – cell-based, P. falciparum Indochina, OD700, 1 h, primary screen (AID 1154). The note with it: P. falciparum Indochina infected RBC osmotic lysis, higher = more signal, called active from +8 up or from −8 down.
Assay [14] in a line: plasmodial surface anion channel blockers, osmotic lysis – cell-based, P. falciparum Indochina, OD700, 2 h, primary screen (AID 1155).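 Also: lysis reports solute entry through the parasite surface anion channel PSAC.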 The note with it: P. falciparum Indochina infected erythrocytes, higher = more signal, called active from +8 up or from −8 down.
Assay [15] can be described thus: changes in parasitized red cell lysis, either direction – P. falciparum Indochina, OD700, 3 h, PSAC antagonist project, primary screen (AID 1156). As to conditions: P. falciparum-infected erythrocytes, osmotic lysis, higher = more signal, called active from +8 up or from −8 down.
Assay [16] in a line: plasmodial surface anion channel blockers, osmotic lysis – cell-based, P. falciparum Indochina, OD700, 18 h, primary screen (AID 1157). The note with it: P. falciparum Indochina infected erythrocytes, osmotic lysis OD700, 18 h; higher = more signal, called active from +8 up or from −8 down.
Assay [17] in a line: S6 kinase pathway phospho-S6 level changes – cell-based, A549, cytoblot, luminescence, serum-stimulated, primary screen (AID 1158).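 Also: serum-stimulated A549 lung adenocarcinoma cells; signal is phosphorylated S6 detected by cytoblot immunostaining with HRP secondary.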 As to conditions: 5 h, higher = more signal.
The target of assay [18] is NADPH oxidase 2 (Homo sapiens) (UniProt P04839). Kind of assay: compounds shifting NOX2 Amplex Red fluorescence – cell-based, HEK293-NOX2, PMA-stimulated, NOX inhibitor project, primary screen (AID 1159). Also: test concentration not given here. As to conditions: 45 min, higher = more signal, called active from +8 up or from −8 down.
In assay [19] the target is NADPH oxidase 4 (Homo sapiens) (UniProt Q9NPH5). Put plainly: compounds shifting NOX4 Amplex Red fluorescence – cell-based, HEK293-NOX4, tetracycline-induced, NOX inhibitor project, primary screen (AID 1160). As to conditions: HEK293-NOX4, Amplex Red H2O2 fluorescence, 45 min; higher = more signal, called active from +8 up or from −8 down.
Assay [20] deals with NADPH oxidase 5 (Homo sapiens) (UniProt Q96PH1). Put plainly: compounds shifting NOX5 Amplex Red fluorescence – cell-based, HEK293-NOX5, NOX inhibitor project, primary screen (AID 1161). As to conditions: HEK293-NOX5, ionomycin, 45 min, higher = more signal.

Each structure is given as a SMILES string. The source made the active and inactive calls. Unless noted, no rule for the calls is given here.

Sequence of Torsin-1A (Homo sapiens) (O14656 whole entry, looked up): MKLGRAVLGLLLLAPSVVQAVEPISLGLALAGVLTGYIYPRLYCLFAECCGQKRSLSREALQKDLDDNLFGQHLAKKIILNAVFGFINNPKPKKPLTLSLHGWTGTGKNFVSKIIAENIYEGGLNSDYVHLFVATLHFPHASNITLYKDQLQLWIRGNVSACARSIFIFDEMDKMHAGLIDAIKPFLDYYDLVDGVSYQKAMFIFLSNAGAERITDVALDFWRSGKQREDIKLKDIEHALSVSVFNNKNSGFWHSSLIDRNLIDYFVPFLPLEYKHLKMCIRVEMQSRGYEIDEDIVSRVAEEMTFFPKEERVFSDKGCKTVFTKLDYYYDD
Sequence of NADPH oxidase 5 (Homo sapiens) (Q96PH1 whole entry, looked up): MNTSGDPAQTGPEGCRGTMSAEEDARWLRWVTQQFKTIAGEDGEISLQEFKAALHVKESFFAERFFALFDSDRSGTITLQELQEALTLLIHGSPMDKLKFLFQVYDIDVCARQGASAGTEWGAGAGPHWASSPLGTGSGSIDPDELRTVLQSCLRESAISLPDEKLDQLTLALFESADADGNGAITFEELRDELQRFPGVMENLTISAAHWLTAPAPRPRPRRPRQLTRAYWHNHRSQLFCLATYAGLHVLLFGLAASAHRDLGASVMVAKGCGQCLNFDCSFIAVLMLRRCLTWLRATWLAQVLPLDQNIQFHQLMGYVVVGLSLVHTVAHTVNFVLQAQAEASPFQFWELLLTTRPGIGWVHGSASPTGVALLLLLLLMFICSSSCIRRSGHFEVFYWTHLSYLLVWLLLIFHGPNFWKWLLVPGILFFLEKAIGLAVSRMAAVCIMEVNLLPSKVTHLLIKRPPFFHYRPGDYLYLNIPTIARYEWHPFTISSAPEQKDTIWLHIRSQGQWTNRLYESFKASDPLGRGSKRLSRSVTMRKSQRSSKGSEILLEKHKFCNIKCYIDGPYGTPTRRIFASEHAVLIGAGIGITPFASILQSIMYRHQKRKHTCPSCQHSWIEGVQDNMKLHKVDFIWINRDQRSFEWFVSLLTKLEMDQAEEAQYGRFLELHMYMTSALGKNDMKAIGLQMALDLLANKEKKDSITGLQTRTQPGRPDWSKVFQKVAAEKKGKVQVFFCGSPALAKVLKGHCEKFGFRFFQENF
Sequence of NADPH oxidase 2 (Homo sapiens) (P04839 whole entry, looked up): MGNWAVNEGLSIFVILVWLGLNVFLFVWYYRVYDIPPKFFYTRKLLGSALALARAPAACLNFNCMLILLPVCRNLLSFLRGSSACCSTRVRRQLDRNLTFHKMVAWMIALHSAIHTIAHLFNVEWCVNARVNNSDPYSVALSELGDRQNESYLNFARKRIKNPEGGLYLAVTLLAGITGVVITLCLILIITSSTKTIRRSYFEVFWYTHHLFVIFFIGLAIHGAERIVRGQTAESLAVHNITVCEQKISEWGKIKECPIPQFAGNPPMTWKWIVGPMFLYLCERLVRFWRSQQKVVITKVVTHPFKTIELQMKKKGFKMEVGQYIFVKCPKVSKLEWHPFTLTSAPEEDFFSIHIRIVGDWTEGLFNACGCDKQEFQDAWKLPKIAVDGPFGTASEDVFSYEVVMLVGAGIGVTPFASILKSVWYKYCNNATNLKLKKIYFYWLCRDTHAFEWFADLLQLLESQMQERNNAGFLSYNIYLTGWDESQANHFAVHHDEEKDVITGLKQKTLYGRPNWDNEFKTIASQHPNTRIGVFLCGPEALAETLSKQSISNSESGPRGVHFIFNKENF
Sequence of Streptavidin (Streptomyces avidinii) (P22629 whole entry, looked up): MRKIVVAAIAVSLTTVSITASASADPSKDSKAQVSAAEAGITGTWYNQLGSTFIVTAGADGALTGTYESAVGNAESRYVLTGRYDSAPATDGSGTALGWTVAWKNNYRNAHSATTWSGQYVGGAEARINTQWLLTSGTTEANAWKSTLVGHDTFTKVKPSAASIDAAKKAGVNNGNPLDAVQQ
Sequence of NADPH oxidase 4 (Homo sapiens) (Q9NPH5 whole entry, looked up): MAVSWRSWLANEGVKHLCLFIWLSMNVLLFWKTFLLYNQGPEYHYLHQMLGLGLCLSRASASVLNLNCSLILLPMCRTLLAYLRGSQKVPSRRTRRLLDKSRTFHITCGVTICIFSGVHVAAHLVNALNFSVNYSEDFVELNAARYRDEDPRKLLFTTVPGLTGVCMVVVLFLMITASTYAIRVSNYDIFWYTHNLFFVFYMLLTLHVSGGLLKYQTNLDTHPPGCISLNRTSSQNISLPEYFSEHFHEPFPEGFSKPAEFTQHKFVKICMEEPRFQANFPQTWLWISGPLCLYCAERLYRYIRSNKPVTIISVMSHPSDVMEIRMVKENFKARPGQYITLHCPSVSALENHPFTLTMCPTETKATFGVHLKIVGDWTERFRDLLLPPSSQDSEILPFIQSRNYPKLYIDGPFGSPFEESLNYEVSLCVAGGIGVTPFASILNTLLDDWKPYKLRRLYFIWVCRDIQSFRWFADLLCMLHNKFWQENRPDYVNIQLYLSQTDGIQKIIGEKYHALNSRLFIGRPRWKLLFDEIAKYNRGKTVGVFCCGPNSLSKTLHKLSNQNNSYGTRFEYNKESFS

For `COC(=O)[C@@]1(Cc2ccc(OC)cc2)[C@@H]2[C@@H](CC(=O)[C@H]2CC(=O)C(=O)N2CCCC2)CN1C(=O)c1ccccc1`, the composite z-score in [1] was 2.07; in assay [6], 1.7; in assay [7], 1.69; in the assay with Torsin-1A (Homo sapiens) [8], 0.774; with Torsin-1A (Homo sapiens) [9], 1.27; in assay [10], -0.566. The compound further gave a composite z-score in [12] of 2.14. Also, the z-score in assay [2] is -2.82 (inactive); in [3], -0.98 (inactive); in [4], 0.779 (inactive); in [5], -0.013 (inactive); in assay [11], -1.17 (inactive); in assay [13], 4.55 (inactive). Also, the z-score was 0.989 (inactive) in assay [14]; 1.07 (inactive) in assay [15]; 0.986 (inactive) in assay [16]; 0.0676 in [17]; -0.204 (inactive) in assay [18]; 0.65 (inactive) in assay [19]. Also, in assay [20], the z-score came to 0.26.
`C[C@H]1NC(=O)C([C@@H](C)OCc2ccccc2)NC(=O)[C@@]23C(=O)N[C@@H](Cc4ccccc4)C2[C@H](C)[C@@]2(C)O[C@H]2C3/C=C/C/C=C\CNC1=O` (stereo not given in full): the composite z-score in assay [1] is 0.0077; in assay [6], -0.556; in [7] it was -0.179; with Torsin-1A (Homo sapiens) [8], 0.378; with Torsin-1A (Homo sapiens) [9] it was 0.352; in assay [10] it was 0.551. For the same compound, the composite z-score in assay [12] is -0.0501. The z-score is -1.16 (inactive) in assay [2]; 1.3 (inactive) in assay [3]; 4.12 (inactive) in assay [4]; -0.836 (inactive) in assay [5]; -0.009 (inactive) in assay [11]; 1.88 (inactive) in assay [13]. Moreover, the z-score in assay [14] was 0.58 (inactive); in assay [15], 0.761 (inactive); in [16] it was 0.427 (inactive); in assay [17], -0.104; in assay [18], -0.118 (inactive); in assay [19], -1.16 (inactive). The z-score in [20] was -0.16.
With `O=C1C2C=CC(C(O)c3cccc(O)c3)N(Nc3ccccc3F)C2C(=O)N1c1ccccc1` (stereo not given), the composite z-score in assay [1] was -0.333; in assay [6], -0.344; in assay [7] it was -0.21; with Torsin-1A (Homo sapiens) [8] it was -0.701; in the assay with Torsin-1A (Homo sapiens) [9], 0.239; in assay [10] it was 0.0048. For the same compound, in [12], the composite z-score is 0.137. Besides, the z-score in assay [2] is -6.08 (inactive); in assay [3], -2.21 (inactive); in assay [4], -0.471 (inactive); in [5], -0.556 (inactive); in assay [11], 0.906 (inactive); in assay [13] it was 9.49 (active). The z-score is 1.43 (inactive) in assay [14]; 0.868 (inactive) in [15]; 0.0443 (inactive) in assay [16]; 3 in [17]; -4.98 (inactive) in assay [18]; -5.16 (inactive) in [19]. In assay [20], the z-score is -6.27.
Consider `C=CCOC(=O)[C@@H]1[C@H]2C(=O)O[C@H](c3ccccc3)[C@H](c3ccccc3)N2[C@H](c2ccc(OCCOC(=O)[C@H]3C[C@H]4C(=O)NCC(=O)N4[C@H]3c3ccc(O)cc3)cc2)[C@@]12C(=O)Nc1ccc(I)cc12`, for which the composite z-score in [1] is 0.266; in assay [6], 0.868; in assay [7] it was -0.0163; in the assay with Torsin-1A (Homo sapiens) [8], 1.11; with Torsin-1A (Homo sapiens) [9], 0.854; in assay [10], 1.81. Also, the composite z-score in assay [12] was -0.154. Moreover, the z-score in [2] was -0.199 (inactive); in [3], 0.22 (inactive); in [4], -0.394 (inactive); in assay [5], -0.732 (inactive); in [11], -0.707 (inactive); in [13] it was 8.8 (active). Also, the z-score is 2.39 (inactive) in assay [14]; 0.345 (inactive) in assay [15]; 1.16 (inactive) in assay [16]; 0.379 in assay [17]; 0.588 (inactive) in [18]; 0.812 (inactive) in assay [19]. For the same compound, the z-score in assay [20] was determined as 0.711.
